We go through 24 molecules from PubChem BioAssay (EPA / NIEHS).

The term AC50 denotes the concentration at which the activity in the assay is half-maximal.

The nature of assay [1]: ATG_CRE_CIS: Attagene CIS-FACTORIAL HepG2 Assay for human cAMP Responsive Element (CRE) binding protein 3 (AID 2282926). The conditions noted are these: HepG2 CRE cis-reporter, Attagene multiplexed mRNA; actives raise or lower the signal. In a few lines:
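We dosed HepG2 cells bearing multiple cis-promoter reporter units for 24 h and measured reporter mRNA by RT-PCR with capillary electrophoresis detection. Bidirectional concentration-response fitting used DMSO as negative control.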

Assay [2] addresses CCAAT/enhancer-binding protein beta (Homo sapiens) (UniProt P17676). Description: ATG_C_EBP_CIS: Attagene CIS-FACTORIAL HepG2 Assay for human CCAAT/Enhancer Binding Protein (C/EBP) beta (AID 2282927). The following applies: HepG2 Attagene cis-factorial transcription factor reporter; actives raise or lower the signal. In a few lines:
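HepG2, transient MRTU transfection, 24 h treatment. RT-PCR plus CE fluorescence; DMSO negative control, bidirectional fit.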

The nature of assay [3]: ATG_CMV_CIS: Attagene CIS-FACTORIAL HepG2 Assay for human CMV (Internal Marker) (AID 2282928).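 Note: endpoint acts as a background internal control marker rather than a target.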 The conditions noted are these: HepG2 CMV promoter reporter, transcription factor profiling; actives raise or lower the signal. The method, boiled down:
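After transient transfection of HepG2 with reporter transcription units driven by cis-regulatory promoters, cells receive test chemical for 24 h. Labeled reporter amplicons, digested with HpaI, are sized and quantified by capillary electrophoresis against DMSO.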

Assay [4] can be described thus: ATG_DR4_LXR_CIS: Attagene CIS-FACTORIAL HepG2 Assay for human Liver X Receptor (LXR), DR4 submotif (AID 2282929). The conditions noted are these: HepG2 Attagene DR4 cis-reporter, mRNA transcription; actives raise or lower the signal. In a few lines:
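Endogenous factor activity at a DR4 cis-element is read as reporter mRNA in transiently transfected HepG2 cells. Exposure lasts 24 h; transcripts are amplified, fluorescently labelled and sized by capillary electrophoresis, with DMSO as baseline.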

Assay [5] deals with Aryl hydrocarbon receptor (Homo sapiens) (UniProt P35869). The assay can be described thus: ATG_Ahr_CIS: Attagene CIS-FACTORIAL HepG2 Assay for human Aryl Hydrocarbon Receptor (Ahr) (AID 2282930). The following applies: HepG2 AhR cis-factorial reporter transcription; actives raise or lower the signal. The method, boiled down:
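Endogenous factor activity is tracked through cis-promoter reporter units transfected into HepG2 cells. Transcript levels at 24 h are read by fluorescent RT-PCR and capillary electrophoresis, with activity in either direction scored relative to DMSO.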

The nature of assay [6]: ATG_AP_1_CIS: Attagene CIS-FACTORIAL HepG2 Assay for human Activator Protein 1 (AP-1) (AID 2282931). The conditions noted are these: HepG2 Attagene cis-factorial AP-1 reporter mRNA; actives raise or lower the signal. The method, boiled down:
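Fluorescence of labelled PCR fragments separated by capillary electrophoresis gives reporter mRNA levels. HepG2 with transfected cis-regulated reporter units, 24 h exposure; DMSO serves as baseline for bidirectional curve fits.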

Assay [7] can be described thus: ATG_AP_2_CIS: Attagene CIS-FACTORIAL HepG2 Assay for human Activator Protein 2 (AP-2) (AID 2282932). The following applies: HepG2 AP-2 cis-reporter, Attagene transcription factor profiling; actives raise or lower the signal. In a few lines:
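Multiplexed mRNA reporter assay in HepG2: cis-regulated units report endogenous factor activity after 24 h treatment. Fluorescence from capillary electrophoresis of RT-PCR products gives the signal, with DMSO as baseline.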

Assay [8] is described as follows: ATG_BRE_CIS: Attagene CIS-FACTORIAL HepG2 Assay for human Bone Morphogenetic Protein (BMP) Response Element (BRE) (AID 2282933). The following applies: HepG2 BMP response element reporter, Attagene transcription factor profiling; actives raise or lower the signal. In a few lines:
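Endogenous transcription factor activity read in transiently transfected HepG2 cells after 24 h chemical exposure. Bidirectional curve fitting against DMSO; readout is reporter transcript level by RT-PCR with capillary electrophoresis of labelled products.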

Assay [9] addresses Retinoic acid receptor alpha (Homo sapiens) (UniProt P10276). Description: ATG_DR5_RAR_CIS: Attagene CIS-FACTORIAL HepG2 Assay for human Retinoic Acid Receptor Alpha (RARE), DR5 submotif (AID 2282934).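 For AC50: reporter responds to endogenous RAR alpha beta and gamma in HepG2 not RARA alone.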 The following applies: HepG2 Attagene cis-factorial RARE DR5 reporter, mRNA; actives raise or lower the signal. In a few lines: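 After 24 h of chemical exposure, transiently transfected HepG2 cells were lysed for total RNA; the DR5-regulated reporter transcript was quantified via RT-PCR and capillary electrophoresis, with activity fitted bidirectionally against DMSO.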

For assay [10], the target named is Transcription factor E2F1 (Homo sapiens) (UniProt Q01094). Description: ATG_E2F_CIS: Attagene CIS-FACTORIAL HepG2 Assay for human E2F Transcription Factor 1 (AID 2282935). The following applies: HepG2 Attagene cis-reporter, E2F reporter RNA transcripts; actives raise or lower the signal. The method, boiled down:
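Measures reporter transcript levels via RT-PCR with capillary electrophoresis detection in HepG2 cells harboring cis-regulated reporter units; 24 h post-dose; bidirectional curve fitting with DMSO as baseline.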

Structures are written as SMILES. Active and inactive are the calls of the source. Rule for the calls: active = hit-call score of the fitted dose curve at least 0.9, where 1 is the maximum; inactive = score below 0.9.

Sequence of Transcription factor E2F1 (Homo sapiens) (Q01094 whole entry, looked up): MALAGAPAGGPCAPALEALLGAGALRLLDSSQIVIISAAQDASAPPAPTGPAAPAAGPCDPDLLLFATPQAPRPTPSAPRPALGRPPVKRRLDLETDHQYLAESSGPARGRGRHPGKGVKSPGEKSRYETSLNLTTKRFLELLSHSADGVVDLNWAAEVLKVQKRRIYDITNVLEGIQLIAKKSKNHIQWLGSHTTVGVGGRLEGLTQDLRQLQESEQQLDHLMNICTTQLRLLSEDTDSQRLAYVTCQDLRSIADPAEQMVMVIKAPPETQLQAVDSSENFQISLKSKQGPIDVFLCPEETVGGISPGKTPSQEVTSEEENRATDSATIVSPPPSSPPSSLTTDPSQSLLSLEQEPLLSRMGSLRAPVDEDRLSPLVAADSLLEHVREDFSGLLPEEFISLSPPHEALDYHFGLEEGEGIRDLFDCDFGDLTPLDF
Sequence of Retinoic acid receptor alpha (Homo sapiens) (P10276 whole entry, looked up): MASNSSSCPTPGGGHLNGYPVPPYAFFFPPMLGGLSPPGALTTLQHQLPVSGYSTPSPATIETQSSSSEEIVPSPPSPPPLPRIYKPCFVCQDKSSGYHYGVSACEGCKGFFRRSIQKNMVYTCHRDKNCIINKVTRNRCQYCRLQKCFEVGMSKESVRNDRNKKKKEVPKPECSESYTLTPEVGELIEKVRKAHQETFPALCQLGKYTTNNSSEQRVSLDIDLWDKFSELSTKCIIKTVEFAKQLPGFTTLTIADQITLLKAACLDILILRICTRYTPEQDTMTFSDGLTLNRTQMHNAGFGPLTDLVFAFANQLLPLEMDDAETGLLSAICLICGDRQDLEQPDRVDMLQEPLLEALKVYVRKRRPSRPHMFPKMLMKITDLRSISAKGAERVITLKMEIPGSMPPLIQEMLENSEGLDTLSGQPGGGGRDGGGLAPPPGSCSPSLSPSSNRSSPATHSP
Sequence of CCAAT/enhancer-binding protein beta (Homo sapiens) (P17676 whole entry, looked up): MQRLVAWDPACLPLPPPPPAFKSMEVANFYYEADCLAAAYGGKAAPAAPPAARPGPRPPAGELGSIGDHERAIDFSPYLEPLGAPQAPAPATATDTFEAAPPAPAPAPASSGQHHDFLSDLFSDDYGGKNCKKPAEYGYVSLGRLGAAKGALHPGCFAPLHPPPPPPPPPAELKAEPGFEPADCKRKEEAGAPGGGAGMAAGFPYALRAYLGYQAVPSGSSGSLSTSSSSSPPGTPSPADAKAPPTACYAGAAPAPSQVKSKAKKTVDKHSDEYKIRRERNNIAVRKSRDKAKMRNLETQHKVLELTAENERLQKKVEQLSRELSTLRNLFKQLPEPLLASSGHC
Sequence of Aryl hydrocarbon receptor (Homo sapiens) (P35869 whole entry, looked up): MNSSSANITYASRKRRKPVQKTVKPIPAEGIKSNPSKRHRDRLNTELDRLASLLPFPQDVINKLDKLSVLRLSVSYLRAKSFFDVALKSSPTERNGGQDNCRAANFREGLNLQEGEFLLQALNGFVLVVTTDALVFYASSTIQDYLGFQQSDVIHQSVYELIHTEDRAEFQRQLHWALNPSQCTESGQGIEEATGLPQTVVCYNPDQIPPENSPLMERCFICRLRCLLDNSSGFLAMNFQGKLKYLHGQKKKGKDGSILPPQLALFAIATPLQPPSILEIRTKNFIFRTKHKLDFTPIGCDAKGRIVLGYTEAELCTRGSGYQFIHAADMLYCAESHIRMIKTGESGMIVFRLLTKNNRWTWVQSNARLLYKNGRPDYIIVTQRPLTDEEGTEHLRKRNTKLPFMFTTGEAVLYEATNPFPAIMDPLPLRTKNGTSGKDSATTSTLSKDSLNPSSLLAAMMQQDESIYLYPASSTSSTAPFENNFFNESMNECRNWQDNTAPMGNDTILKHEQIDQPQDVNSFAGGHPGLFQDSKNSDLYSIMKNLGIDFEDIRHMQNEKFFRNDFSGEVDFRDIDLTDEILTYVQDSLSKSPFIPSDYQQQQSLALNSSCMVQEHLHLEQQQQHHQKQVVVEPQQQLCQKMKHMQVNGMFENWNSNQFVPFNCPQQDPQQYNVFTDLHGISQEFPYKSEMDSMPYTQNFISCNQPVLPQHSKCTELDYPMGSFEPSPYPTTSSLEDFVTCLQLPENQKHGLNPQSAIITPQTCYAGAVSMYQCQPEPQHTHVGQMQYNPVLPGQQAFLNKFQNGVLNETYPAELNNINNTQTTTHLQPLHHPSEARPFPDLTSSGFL

For the molecule `O=C(O)c1cn(-c2ccc(F)cc2)c2cc(N3CCNCC3)c(F)cc2c1=O`, the call in assay [1], in assay [2], in assay [3], in assay [4], in assay [5] and in [6] was inactive. The molecule was classed as inactive in assay [7], in assay [8], in [9] and in assay [10].

Regarding `C=CC(=O)OCCOCCOCC`, the outcome in assay [1], in assay [2], in assay [4], in assay [5], in assay [6] and in assay [7] was inactive. Besides, the outcome in assay [8], in assay [9] and in assay [10] was inactive. Further, in [3], the concentration at half-maximal activity (AC50) was 48.2 µM (active).

For the molecule `CCCC[n+]1ccccc1`, the call in [1], in assay [2], in [3], in [4], in [5] and in assay [6] was inactive. For the same molecule, the molecule was classed as inactive in [7], in [8], in [9] and in [10].

Regarding `C=C[C@@H](C)CCC=C(C)C`, the molecule was called inactive in assay [1], in assay [2], in [3], in assay [4], in assay [5] and in assay [6]. Besides, the molecule was called inactive in assay [7], in assay [8], in [9] and in assay [10].

Regarding `CCC(=O)OCCC(C)CCC=C(C)C` (stereo not given), the call in assay [1], in assay [2], in [3], in assay [4], in [5] and in [6] was inactive. Moreover, the result in assay [7], in assay [8] and in [10] was inactive. Further, the AC50 in [9] is 72.4 µM (active).

`CN1Cc2c(N)cccc2C(c2ccccc2)C1` (stereo not given): the call in assay [1], in assay [2], in assay [3], in [4], in assay [6] and in assay [7] was inactive. The call in assay [8], in [9] and in [10] was inactive. The AC50 in assay [5] is 59.1 µM (active).

Consider `CO[Si](CCCn1c(=O)n(CCC[Si](OC)(OC)OC)c(=O)n(CCC[Si](OC)(OC)OC)c1=O)(OC)OC`, for which the molecule was classed as inactive in assay [1], in assay [2], in assay [3], in assay [4], in [5] and in [6]. In addition, the call in [7], in [8], in assay [9] and in assay [10] was inactive.

On to `Nc1nc2ccc([N+](=O)[O-])cc2s1`, for which the molecule was classed as inactive in [1], in assay [2], in [3], in assay [4], in assay [6] and in assay [7]. The call in assay [9] and in [10] was inactive. Further, the results for the AC50 in [5] and in assay [8] were 5.26 µM (active) and 100 µM (active), respectively.

In the case of `CC1CCC(C(C)CS)CC1S` (stereo not given), the AC50 was 33.4 µM (active) in assay [1], 45.9 µM (active) in [5] and 55.1 µM (active) in [10]. Also, the outcome in assay [2], in assay [3], in assay [4], in [6], in [7] and in assay [8] was inactive. The molecule was classed as inactive in [9].

As for `CC[C@]12CCCN3CCc4c(n(c5ccccc45)[C@@](O)(C(=O)OC)C1)[C@@H]32`, the molecule was classed as inactive in assay [1], in assay [2], in [3], in [4], in [5] and in [6]. For the same molecule, the call in assay [7], in assay [8], in assay [9] and in assay [10] was inactive.

With `CC(=O)c1c(C)cc(C(C)(C)C)cc1C`, the outcome in assay [1], in [2], in assay [3], in assay [4], in assay [5] and in [6] was inactive. For the same molecule, the result in assay [7], in assay [8], in [9] and in assay [10] was inactive.

As to `COc1ccc(Cl)cc1C`, the molecule was classed as inactive in [1], in assay [2], in assay [3], in assay [4], in assay [6] and in [7]. Moreover, the molecule was called inactive in [8], in [9] and in [10]. Also, the AC50 in assay [5] is 36.9 µM (active).

For the molecule `OCCOc1cccc(OCCO)c1`, the outcome in [1], in assay [2], in [3], in assay [4], in assay [5] and in [6] was inactive. Besides, the molecule was called inactive in assay [7], in [8], in [9] and in assay [10].

As to `O=c1[nH]c(=O)n([C@H]2CCCO2)cc1F`, the call in [1], in assay [2], in assay [3], in [4], in assay [5] and in [6] was inactive. Also, the molecule was called inactive in [7], in [8], in [9] and in assay [10].

Take `NCCNCCN`: the result in [1], in assay [2], in [3], in [4], in assay [5] and in assay [6] was inactive. For the same molecule, the molecule was called inactive in [7], in assay [8], in assay [9] and in assay [10].

As to `CCOC(=O)c1ccccc1OC`, the outcome in assay [1], in [2], in assay [3], in assay [4], in assay [5] and in [6] was inactive. The molecule was called inactive in [7], in assay [8], in assay [9] and in [10].

Take `CCN(CC)c1ccc(C(=C2C=CC(=[N+](CC)CC)C=C2)c2ccc(S(=O)(=O)O)cc2S(=O)(=O)[O-])cc1`: the result in assay [1], in assay [2], in [3], in assay [4], in assay [5] and in assay [6] was inactive. The molecule was classed as inactive in assay [7], in [8], in [9] and in [10].

For `CNC[C@H](O)c1cccc(O)c1`, the molecule was classed as inactive in assay [1], in assay [2], in assay [3], in assay [4], in assay [5] and in assay [6]. For the same molecule, the outcome in assay [7], in assay [8], in [9] and in assay [10] was inactive.

For the molecule `CCO[Si](CCCS)(OCC)OCC`, the call in [1], in assay [2], in [3], in assay [4], in assay [5] and in assay [6] was inactive. Further, the outcome in [7], in assay [8], in assay [9] and in assay [10] was inactive.

For `CC1(C)C(=O)N(Br)C(=O)N1Cl`, the result in assay [1], in assay [2], in assay [3], in [4], in assay [5] and in assay [6] was inactive. Also, the result in [7], in [8], in [9] and in assay [10] was inactive.

Take `CCC(C)CCCC(C)(C)O` (stereo not given): the molecule was classed as inactive in assay [1], in [2], in assay [3], in assay [4], in assay [5] and in [6]. Further, the molecule was called inactive in assay [7], in assay [8], in [9] and in [10].

Regarding `O=C[C@H](O)[C@H](O)[C@H](O)CO`, the result in [1], in assay [2], in assay [3], in assay [4], in [5] and in assay [6] was inactive. In addition, the call in assay [7], in assay [8], in assay [9] and in assay [10] was inactive.

Turning to `CCN(CC)CCOC(=O)c1ccc(N)cc1`, the result in [1], in assay [2], in [3], in assay [4], in [5] and in assay [6] was inactive. In addition, the result in assay [7], in [8], in assay [9] and in assay [10] was inactive.

Regarding `Cc1ccc2ccccc2n1`, the molecule was called inactive in assay [1], in assay [2], in assay [3], in assay [4], in assay [6] and in assay [7]. Moreover, the outcome in assay [8], in assay [9] and in assay [10] was inactive. For the same molecule, in [5], the AC50 was 18.3 µM (active).
